In the supplement of paper PMC10849652:
About 7,900 targets were measured; listed, in parts, are those with a hit and a random draw of the rest. About 0.6% of all pairs of compound and target were hits. A number with no mark means an inactive call.

How the values were obtained:
Test in all cases: log2 fold change, soluble protein after heating vs DMSO (PISA); higher = thermal stabilisation; K562 cells, 10 uM, 30 min; active = over 0.2 and 3.5 SD of the protein, either way, in both replicates (recomputed)
[1] = compound: C#Cc1cccc(Nc2ncnc3cc(OCCOC)c(OCCOC)cc23)c1 [erlotinib]
Summary of the method: (§1)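 Thermal stability values are relative to control samples and come from duplicates. They are expressed as log2 fold changes. For measurement, K562 cells (2×10^6 cells/mL) received 10 μM compound for 30 min, and aliquots were heated for 3 min over 48°C-58°C, pooled, and extracted at 4°C in PBS with 0.5% NP-40. Soluble protein, the supernatant after 21,000xg for 90 min, was quantified by TMTpro 16plex LC-MS/MS with equalised channel sums.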

[2] = compound: C/C(=N\NC(=O)C1=CC(=CC=C1)S(=O)(=O)N2CCOCC2)/C3=C(C=CC(=C3)Cl)O
Summary of the method: as §1

[3] = compound: C1=CC(=C(C=C1Cl)C2=NC3=NC=CN=C3C(=N2)NC4=CC=NC=C4)F
Summary of the method: as §1

[4] = compound: C1=CC(=CC=C1C2=NC3=C(N2)C=C(C=C3)C(=O)N)OC4=CC=C(C=C4)Cl
Summary of the method: as §1

[5] = compound: C1=CC2=C(C=CC(=C2)/C=C\3/C(=O)NC(=NCC4=CC=CS4)S3)N=C1
Summary of the method: as §1

[6] = compound: C1=CC2=NC=CN=C2C=C1/C=C/3\C(=O)NC(=O)S3
Summary of the method: as §1

[7] = compound: C1=CC=C(C=C1)C2=NC(=C(N2)C3=CC=NC=C3)C4=CC(=C(C=C4)Cl)O
Summary of the method: as §1

[8] = compound: C1=CC=C2C(=C1)C3=NNC4=CC=CC(=C43)C2=O
Summary of the method: as §1

[9] = compound: C1CCN(C1)C(=O)NC2=CC=CC(=C2)NC3=NC=C(C(=N3)NCCC4=CN=CN4)Br
Summary of the method: as §1

[10] = compound: C1CN(CCC1(CC2=CC=C(C=C2)Cl)N)C3=NC=NC4=C3C=CN4
Summary of the method: as §1

UniProt Q9Y314, sequence (Q9Y314 whole entry, looked up): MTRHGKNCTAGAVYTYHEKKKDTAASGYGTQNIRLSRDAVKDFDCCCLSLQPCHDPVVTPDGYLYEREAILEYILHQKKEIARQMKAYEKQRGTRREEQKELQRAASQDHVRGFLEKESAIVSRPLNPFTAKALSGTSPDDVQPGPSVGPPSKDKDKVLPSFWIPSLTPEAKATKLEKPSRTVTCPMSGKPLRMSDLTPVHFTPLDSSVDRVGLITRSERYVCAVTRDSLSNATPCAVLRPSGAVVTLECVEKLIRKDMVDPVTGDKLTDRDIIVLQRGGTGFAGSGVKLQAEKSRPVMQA
UniProt P84157, sequence (P84157 whole entry, looked up): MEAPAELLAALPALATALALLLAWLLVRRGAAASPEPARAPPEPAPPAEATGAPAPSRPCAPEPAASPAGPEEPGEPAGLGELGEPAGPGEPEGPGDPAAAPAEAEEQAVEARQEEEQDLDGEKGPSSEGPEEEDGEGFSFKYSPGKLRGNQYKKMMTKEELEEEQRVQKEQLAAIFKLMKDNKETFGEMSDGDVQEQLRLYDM
UniProt Q96H55, sequence (Q96H55 whole entry, looked up): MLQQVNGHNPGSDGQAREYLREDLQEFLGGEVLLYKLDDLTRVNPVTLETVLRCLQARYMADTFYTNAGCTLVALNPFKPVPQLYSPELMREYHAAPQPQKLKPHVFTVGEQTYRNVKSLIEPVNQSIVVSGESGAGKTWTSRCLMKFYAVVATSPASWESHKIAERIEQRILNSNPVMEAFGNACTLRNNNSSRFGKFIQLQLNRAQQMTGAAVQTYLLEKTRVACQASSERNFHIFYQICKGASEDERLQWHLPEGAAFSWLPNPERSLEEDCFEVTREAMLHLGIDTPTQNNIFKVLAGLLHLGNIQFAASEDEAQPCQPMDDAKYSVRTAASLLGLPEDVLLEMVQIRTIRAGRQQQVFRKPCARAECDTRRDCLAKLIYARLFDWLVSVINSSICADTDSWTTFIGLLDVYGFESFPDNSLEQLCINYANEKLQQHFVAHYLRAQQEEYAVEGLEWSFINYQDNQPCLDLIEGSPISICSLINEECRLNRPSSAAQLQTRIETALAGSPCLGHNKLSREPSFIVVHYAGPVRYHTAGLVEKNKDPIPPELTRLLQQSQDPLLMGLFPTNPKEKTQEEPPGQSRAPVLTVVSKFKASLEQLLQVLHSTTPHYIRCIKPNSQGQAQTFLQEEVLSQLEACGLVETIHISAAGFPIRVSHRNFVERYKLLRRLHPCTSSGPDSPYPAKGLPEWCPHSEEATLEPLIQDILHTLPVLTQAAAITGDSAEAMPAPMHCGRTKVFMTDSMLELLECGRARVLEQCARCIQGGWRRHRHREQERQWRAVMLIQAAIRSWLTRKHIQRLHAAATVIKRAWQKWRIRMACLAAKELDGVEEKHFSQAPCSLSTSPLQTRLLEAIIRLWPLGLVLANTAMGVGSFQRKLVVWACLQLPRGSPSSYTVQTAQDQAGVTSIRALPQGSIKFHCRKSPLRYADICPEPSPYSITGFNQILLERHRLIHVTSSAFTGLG
UniProt O15118, sequence (O15118 whole entry, looked up): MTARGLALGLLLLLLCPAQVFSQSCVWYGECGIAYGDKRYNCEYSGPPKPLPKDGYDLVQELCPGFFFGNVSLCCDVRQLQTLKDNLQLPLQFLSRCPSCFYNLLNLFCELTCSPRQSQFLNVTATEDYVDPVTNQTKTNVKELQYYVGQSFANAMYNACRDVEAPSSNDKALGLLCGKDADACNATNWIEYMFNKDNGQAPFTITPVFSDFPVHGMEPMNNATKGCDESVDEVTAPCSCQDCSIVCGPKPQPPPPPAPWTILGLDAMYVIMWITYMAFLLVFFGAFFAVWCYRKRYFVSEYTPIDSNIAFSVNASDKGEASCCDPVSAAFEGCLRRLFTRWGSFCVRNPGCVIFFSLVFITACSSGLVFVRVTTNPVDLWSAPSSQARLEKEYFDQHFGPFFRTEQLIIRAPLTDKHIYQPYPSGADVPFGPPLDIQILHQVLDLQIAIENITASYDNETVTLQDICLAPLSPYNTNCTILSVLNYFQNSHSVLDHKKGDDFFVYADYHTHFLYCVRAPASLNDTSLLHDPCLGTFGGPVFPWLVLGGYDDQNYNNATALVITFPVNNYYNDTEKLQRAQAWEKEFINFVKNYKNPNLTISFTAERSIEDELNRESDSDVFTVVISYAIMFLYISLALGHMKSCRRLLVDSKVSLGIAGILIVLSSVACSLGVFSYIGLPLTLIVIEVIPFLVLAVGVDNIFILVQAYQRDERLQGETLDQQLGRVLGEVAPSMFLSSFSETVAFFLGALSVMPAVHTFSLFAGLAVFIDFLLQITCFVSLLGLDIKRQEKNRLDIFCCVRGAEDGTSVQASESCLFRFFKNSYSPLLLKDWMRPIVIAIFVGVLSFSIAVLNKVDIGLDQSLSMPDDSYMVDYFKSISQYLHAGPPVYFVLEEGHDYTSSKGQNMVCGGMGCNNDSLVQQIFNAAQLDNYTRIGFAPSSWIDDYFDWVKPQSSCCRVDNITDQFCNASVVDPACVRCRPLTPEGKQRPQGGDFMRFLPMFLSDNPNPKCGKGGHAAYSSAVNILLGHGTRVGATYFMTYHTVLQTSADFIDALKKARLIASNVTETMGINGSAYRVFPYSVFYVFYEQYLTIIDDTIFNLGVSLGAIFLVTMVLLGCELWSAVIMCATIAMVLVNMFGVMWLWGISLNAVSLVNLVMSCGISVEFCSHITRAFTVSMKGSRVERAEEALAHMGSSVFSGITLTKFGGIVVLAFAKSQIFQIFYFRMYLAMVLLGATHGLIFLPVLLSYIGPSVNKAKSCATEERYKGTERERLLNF
UniProt Q9H1E3, sequence (Q9H1E3 whole entry, looked up): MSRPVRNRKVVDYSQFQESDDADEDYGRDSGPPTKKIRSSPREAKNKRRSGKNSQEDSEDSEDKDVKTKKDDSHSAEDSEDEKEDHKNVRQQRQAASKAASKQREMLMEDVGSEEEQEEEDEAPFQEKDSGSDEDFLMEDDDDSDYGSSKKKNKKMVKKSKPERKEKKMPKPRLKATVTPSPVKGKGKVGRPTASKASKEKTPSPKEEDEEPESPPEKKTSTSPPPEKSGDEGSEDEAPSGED
UniProt Q13952, sequence (Q13952 whole entry, looked up): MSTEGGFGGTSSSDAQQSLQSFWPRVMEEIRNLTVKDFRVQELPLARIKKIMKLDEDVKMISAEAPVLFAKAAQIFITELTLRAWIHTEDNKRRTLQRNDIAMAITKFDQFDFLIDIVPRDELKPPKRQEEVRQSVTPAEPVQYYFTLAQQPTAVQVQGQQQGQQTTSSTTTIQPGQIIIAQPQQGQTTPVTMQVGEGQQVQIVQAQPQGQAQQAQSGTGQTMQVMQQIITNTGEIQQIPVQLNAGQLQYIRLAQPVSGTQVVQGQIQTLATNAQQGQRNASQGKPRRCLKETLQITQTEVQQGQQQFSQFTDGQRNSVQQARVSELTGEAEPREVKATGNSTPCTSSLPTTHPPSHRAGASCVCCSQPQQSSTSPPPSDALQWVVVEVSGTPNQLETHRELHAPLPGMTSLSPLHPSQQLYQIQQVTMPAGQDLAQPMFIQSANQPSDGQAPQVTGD
UniProt Q8WVJ2, sequence (Q8WVJ2 whole entry, looked up): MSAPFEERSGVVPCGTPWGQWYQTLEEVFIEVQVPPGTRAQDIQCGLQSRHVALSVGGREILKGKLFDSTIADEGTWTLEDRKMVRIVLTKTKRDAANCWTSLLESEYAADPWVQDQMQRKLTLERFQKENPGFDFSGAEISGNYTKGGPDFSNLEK
UniProt Q16795, sequence (Q16795 whole entry, looked up): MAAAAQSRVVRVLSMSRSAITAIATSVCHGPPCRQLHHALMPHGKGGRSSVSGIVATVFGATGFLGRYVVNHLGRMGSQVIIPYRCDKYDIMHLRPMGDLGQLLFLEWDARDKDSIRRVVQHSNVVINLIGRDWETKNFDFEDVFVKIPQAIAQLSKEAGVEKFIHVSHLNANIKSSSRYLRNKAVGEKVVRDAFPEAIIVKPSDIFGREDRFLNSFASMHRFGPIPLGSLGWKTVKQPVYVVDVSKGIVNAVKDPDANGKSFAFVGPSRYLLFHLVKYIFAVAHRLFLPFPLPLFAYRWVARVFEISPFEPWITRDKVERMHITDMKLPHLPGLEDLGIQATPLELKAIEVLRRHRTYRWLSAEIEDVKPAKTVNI
UniProt Q9UMY1, sequence (Q9UMY1 whole entry, looked up): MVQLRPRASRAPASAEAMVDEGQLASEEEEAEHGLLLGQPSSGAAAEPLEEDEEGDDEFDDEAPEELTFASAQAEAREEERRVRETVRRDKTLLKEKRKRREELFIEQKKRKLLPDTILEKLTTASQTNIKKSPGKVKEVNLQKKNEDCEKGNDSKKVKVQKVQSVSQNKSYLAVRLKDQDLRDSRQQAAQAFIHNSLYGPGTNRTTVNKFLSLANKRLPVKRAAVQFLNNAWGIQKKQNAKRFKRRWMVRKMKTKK
UniProt Q969V5, sequence (Q969V5 whole entry, looked up): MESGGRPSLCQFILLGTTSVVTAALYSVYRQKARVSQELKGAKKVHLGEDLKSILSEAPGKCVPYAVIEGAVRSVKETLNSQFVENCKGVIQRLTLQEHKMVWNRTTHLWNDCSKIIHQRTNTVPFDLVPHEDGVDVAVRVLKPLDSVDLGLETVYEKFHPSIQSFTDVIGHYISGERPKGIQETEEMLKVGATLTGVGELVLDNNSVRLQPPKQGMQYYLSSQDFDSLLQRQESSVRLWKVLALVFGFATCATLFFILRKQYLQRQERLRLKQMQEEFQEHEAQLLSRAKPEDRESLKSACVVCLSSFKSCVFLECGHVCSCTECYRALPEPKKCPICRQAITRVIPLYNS
UniProt Q9BV86, sequence (Q9BV86 whole entry, looked up): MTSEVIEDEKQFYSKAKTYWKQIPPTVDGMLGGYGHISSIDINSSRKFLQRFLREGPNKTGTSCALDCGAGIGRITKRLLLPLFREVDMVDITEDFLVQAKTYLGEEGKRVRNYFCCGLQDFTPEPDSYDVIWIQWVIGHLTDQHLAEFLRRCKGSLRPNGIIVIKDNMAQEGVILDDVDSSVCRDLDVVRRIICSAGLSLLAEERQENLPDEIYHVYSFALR
UniProt Q92686, sequence (Q92686 whole entry, looked up): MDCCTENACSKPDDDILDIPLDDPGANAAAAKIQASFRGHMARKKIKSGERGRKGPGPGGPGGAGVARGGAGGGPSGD

Target	log2 fold change [1]	log2 fold change [2]	log2 fold change [3]	log2 fold change [4]	log2 fold change [5]	log2 fold change [6]	log2 fold change [7]	log2 fold change [8]	log2 fold change [9]	log2 fold change [10]
NPC1 (UniProt O15118)	0.027	-0.033	-0.004	0.025	-0.01	0.028	0.011	-0.027	0.058	0.069
NCOA7 (UniProt Q8NI08)	-0.027	0.063	-0.047	0.004	0.07	-0.048	0.014	0.011	0.024	0.045
NRGN (UniProt Q92686)	0.066	0.086	0.054	-0.074	-0.264	-0.027	0.139	0.105	–	–
MON1B (UniProt Q7L1V2)	0.016	0.04	-0.021	0.023	0.089	-0.01	0.066	-0.004	-0.005	-0.006
NUMBL (UniProt Q9Y6R0)	-0.001	0.021	-0.026	-0.095	0.085	-0.047	0.042	0.056	–	–
MSH2 (UniProt P43246)	0.038	0.109	0.066	-0.004	0.037	0.025	-0.016	0.035	-0.064	-0.059
NUDCD2 (UniProt Q8WVJ2)	0.054	-0.003	0.019	-0.071	0.025	0.018	-0.014	0.012	-0.107	-0.08
NDUFA9 (UniProt Q16795)	-0.031	0.035	0.059	0.03	0.031	-0.016	0.025	0.047	0.005	0.024
MRPS22 (UniProt P82650)	-0.052	0.026	-0.021	0.16	-0.082	0	0.026	0.068	-0.028	-0.101
NOSIP (UniProt Q9Y314)	0.062	0.16	0.049	-0.05	-0.041	0.039	-0.033	-0.03	-0.234	-0.249
NOL7 (UniProt Q9UMY1)	-0.151	-0.208	-0.728 (active)	0.005	-0.179	0	-0.071	-0.058	0.045	-0.189
MRPS5 (UniProt P82675)	-0.077	0.038	0.009	0.193	0.007	-0.008	0.027	0.158	-0.035	-0.085
MUL1 (UniProt Q969V5)	0.015	0.038	0.073	-0.004	0.026	0.069	0.095	0.034	-0.025	0.005
NUDT21 (UniProt O43809)	-0.02	0.07	-0.127	0.047	-0.035	-0.015	-0.026	0.008	0.003	-0.089
NUP98 (UniProt P52948)	0.063	0.01	-0.085	-0.013	-0.011	0.035	-0.015	-0.217	-0.06	-0.012
MRPS10 (UniProt P82664)	-0.036	-0.089	-0.103	0.048	0.102	0.023	-0.037	0.04	0.001	-0.012
NSMCE4A (UniProt Q9NXX6)	-0.044	0.028	-0.002	0.072	0.182	-0.138	-0.031	-0.192	0.056	0.117
MYO19 (UniProt Q96H55)	0.032	-0.047	-0.103	-0.114	0.011	0.093	0.027	0.07	–	–
MXRA7 (UniProt P84157)	-0.052	-0.109	-0.083	0.047	-0.067	0.018	-0.033	0.037	-0.038	0.013
NDUFA12 (UniProt Q9UI09)	-0.014	0.011	0.016	0.147	0.075	0.001	0.061	-0.007	0.028	-0.031
NCKAP1 isoform 2 (UniProt Q9Y2A7)	-0.019	0.096	0.056	0.02	0.015	0.02	0.024	-0.003	-0.037	0.027
NUCKS1 (UniProt Q9H1E3)	0.045	-0.098	-0.002	-0.029	-0.052	0	-0.089	0.033	0.067	-0.002
NFATC2IP (UniProt Q8NCF5)	-0.051	0.131	-0.034	0.014	0.018	0.085	-0.029	-0.014	-0.117	0.061
NTMT1 (UniProt Q9BV86)	0.039	0.13	0.086	0.002	0.039	0.032	0.006	0.086	-0.101	0.151
MRPS35 (UniProt P82673)	-0.068	-0.028	-0.048	0.14	0.003	-0.043	0.022	0.096	0.042	-0.08
OPHN1 (UniProt O60890)	0.022	-0.155	0.101	-0.009	0.24	0.03	-0.007	0.039	0.044	0.04
NCL (UniProt P19338)	-0.154	-0.231	-0.723	-0.012	-0.109	-0.017	-0.112	0.061	0.037	-0.148
NPEPPS (UniProt P55786)	0.002	0.058	0.054	-0.027	0.061	0.002	0.005	0.035	-0.009	0.045
NFYC (UniProt Q13952)	0.014	0.004	0.016	-0.006	0.059	0.007	0.007	0.01	-0.034	-0.042
NELFA (UniProt Q9H3P2)	0.21	0.231	0.059	-0.061	0.073	0.111	0.048	0	-0.323	-0.028
